One test relates to JEG-3. As to the kind of experiment: Primary qHTS to identify gynecologic anti-cancer compounds using libraries of approved drugs and bioactive compounds (AID 1345084). Also: nearly all actives have a fitted effect of over 55% in size. Also: potency is read from the fitted curve at half-maximal effect. The note with it: Gynecologic cancer cell panel viability, ATPlite luminescence, 48 h; series mostly up to 57.5 µM. Put shortly:
(§1)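 Luminescence from the ATPlite ATP-monitoring reagent indicates viable cell number; lower signal means cytotoxicity. Cells received compound 16 h after seeding and were exposed for 48 h across five concentrations.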

For a further test, the system named is OV90. The test is described as above. Conditions: Gynecologic cancer cell panel viability, ATPlite luminescence, 48 h; series mostly up to 57.5 µM. Summed up: as §1
Background: ATP-based viability assays read luminescence as a measure of living cells.

Another test relates to PA-1. The test is described as above. The note with it: Gynecologic cancer cell panel viability, ATPlite luminescence, 48 h; series mostly up to 57.5 µM. Put shortly: as §1
The subject of another test is SKOV3. The description is as above. Conditions: Gynecologic cancer cell panel viability, ATPlite luminescence, 48 h; series mostly up to 57.5 µM. Put shortly:
as §1

The test system of the next test is Tov-21-G. The description is as above. The note with it: Gynecologic cancer cell panel viability, ATPlite luminescence, 48 h; series mostly up to 57.5 µM. Put shortly: as §1
The subject of another test is Tov112D. Described as above. Conditions: Gynecologic cancer cell panel viability, ATPlite luminescence, 48 h; series mostly up to 57.5 µM. Put shortly: as §1
Test [1] can be described thus: Drug repurposing screens with cells derived from glioblastoma tumor samples (AID 1345199). Also: nearly all actives have a fitted effect of over 40% in size. Also: potency is read from the fitted curve at half-maximal effect. As to activity, negative = cell killing: % is scaled to controls: 0 for no effect and ±100 for the full control effect. The note with it: GBM patient neurospheres viability, ATP luminescence, 48 h. Put shortly: (§2)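 Primary testing used CD133+ neurospheres from four GBM patients, seven concentrations, 48 h exposure and ATP-based viability; confirmation added three slower-growing patient lines.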

For the next test, the system named is astro. Described as above. Conditions: viability, ATP luminescence, 48 h; series mostly up to 45.9 µM. Summed up: as §2
Test [2] concerns the target Nuclear receptor subfamily 1 group I member 2 (Rattus norvegicus) (UniProt Q9R1A7). The test is described as follows: qHTS assay for small molecule activators of the rat pregnane X receptor (rPXR) signaling pathway (AID 651751; call rule not given here; also: 0% is about no effect). The note with it: rPXR reporter cells, luciferase (One-Glo), 24 h.
The nature of test [3]: qHTS assay for small molecule activators of the human pregnane X receptor (PXR) signaling pathway (AID 720659; call rule not given here; also: 0% is about no effect).
The nature of test [4]: qHTS assay to identify inhibitors of the type 1 interferon - major histocompatibility complex class I in skeletal muscle: Counter screen cell viability and HiBit confirmation (AID 1347412). Also: % is scaled to controls: 0 for no effect and ±100 for the full control effect; nearly all actives have a fitted effect of over 60% in size. Conditions: iHSKM muscle cells + IFN-b, HiBiT or CellTiter-Glo, 24 h; Potency: HiBiT unless noted; Viability, at 45.9 µM (top of the series). Summed up: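 After 24 h with human IFN-beta (4 ng/ml) and compound titrations (top 46 uM final, 1:3, 12 points), HLA-B HiBit myoblasts were lysed for either Nano-Glo HiBiT luminescence or CellTiter Glo viability on paired plates.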
On the technique in general: Quantitative high-throughput screening tests each substance at several concentrations.

Setting [5] is: at 45.9 µM (top of the series), tumour line B.
Where [6] appears, read: at 45.9 µM (top of the series), tumour line D.
Setting [7] is: at 46.1 µM (top of the series), tumour line C.
Setting [8] is: at 46 µM (top of the series), tumour line A.
Setting [9] is: at 20 µM (top of the series), tumour line C.
[10] abbreviates: at 21.2 µM (top of the series), tumour line B.
The mark [11] stands for this setting: at 21.2 µM (top of the series), tumour line D.

Values without a mark were called inactive. Results filed as inconclusive are left out. Activity calls are given as the source filed them. Unless noted, calls follow the shape of the dose curve; as a rule, active = well fitted curve in the direction sought with a large enough effect; inconclusive = small, poorly fitted or top-dose-only effect, or another doubt; inactive = no such curve, though single readings can be large; an effect the other way counts as inactive or inconclusive.

Sequence of Nuclear receptor subfamily 1 group I member 2 (Rattus norvegicus) (Q9R1A7 whole entry, looked up): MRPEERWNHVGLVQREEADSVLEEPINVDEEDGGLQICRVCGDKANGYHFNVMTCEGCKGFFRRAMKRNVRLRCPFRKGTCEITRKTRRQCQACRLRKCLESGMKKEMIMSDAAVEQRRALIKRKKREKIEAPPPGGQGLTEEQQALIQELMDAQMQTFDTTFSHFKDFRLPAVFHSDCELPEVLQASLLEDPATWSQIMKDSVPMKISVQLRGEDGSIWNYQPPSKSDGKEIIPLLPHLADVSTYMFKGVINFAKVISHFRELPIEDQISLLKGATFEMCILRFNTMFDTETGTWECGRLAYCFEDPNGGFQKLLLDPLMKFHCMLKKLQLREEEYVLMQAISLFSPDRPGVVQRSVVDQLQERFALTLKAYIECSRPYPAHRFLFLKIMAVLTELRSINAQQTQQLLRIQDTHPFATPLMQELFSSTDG

In the case of `COC(=O)CCc1ccc(OCC(O)CNC(C)C)cc1` (stereo unspecified), the Potency result with JEG-3, in the test with OV90, with PA-1, with SKOV3, in the test with Tov-21-G and in the test on Tov112D was “inactive” in each case. Moreover, the Potency result with astro was “inactive”. The activity, negative = cell killing is -6.72% in test [1] (setting [5]), -12.4% in test [1] (setting [6]) and -12.3% in test [1] (setting [7]).

In the case of `Cc1cc(=O)n(-c2ccccc2)n1C`, the Potency entry in the test with JEG-3, in the test with OV90, in the test on PA-1, with SKOV3, in the test with Tov-21-G and with Tov112D was “inactive” in each case. The Potency entry with astro was “inactive”. For the same compound, the activity, negative = cell killing in test [1] (setting [5]) is -5.78%; in test [1] (setting [6]), 0.358%; in test [1] (setting [8]), -19.4%; in test [1] (setting [7]), -23.6%. In [2], the max response is 0.521%. The result in test [3] was inactive.

Turning to `CC(C)N=C(N)/N=C(\N)Nc1ccc(Cl)cc1`, the Potency entry in the test on JEG-3, in the test with OV90, with PA-1, with Tov-21-G, in the test with Tov112D and in the test with astro was “inactive” each time. In the test with SKOV3, the Potency was 28.2 µM (active). Moreover, the activity, negative = cell killing in test [1] (setting [9]) was -3.45%; in test [1] (setting [10]), -11.2%; in test [1] (setting [11]) it was -20.6%.

`CN1C(CCl)Nc2cc(Cl)c(S(N)(=O)=O)cc2S1(=O)=O` (stereo unspecified): the Potency result in the test on JEG-3, in the test with OV90, in the test with PA-1, in the test on SKOV3, with Tov-21-G and in the test with Tov112D was “inactive” throughout. Further, the Potency result in the test with astro is “inactive”. For the same compound, the activity, negative = cell killing in [1] (setting [5]) is -5.52%; in test [1] (setting [6]), -2.64%; in test [1] (setting [7]) it was -28.6%.

Regarding `CC(C)(Oc1ccc(Cl)cc1)C(=O)O`, the Potency entry in the test with JEG-3, in the test with OV90, in the test on PA-1, with SKOV3, in the test on Tov-21-G and in the test with Tov112D was “inactive” each time. Also, in the test with astro, the Potency result is “inactive”. The activity, negative = cell killing is -11.3% in test [1] (setting [5]), 2.87% in test [1] (setting [6]), -14.8% in [1] (setting [8]) and -3.07% in test [1] (setting [7]). In addition, the max response in test [2] was -4.53%. Further, the result in test [3] was inactive.

Regarding `CC(O)C(=O)O` (stereo unspecified), the Potency result in the test with JEG-3, with OV90, with PA-1, in the test on SKOV3, with Tov-21-G and in the test with Tov112D was “inactive” each time. In addition, in the test on astro, the Potency entry is “inactive”. Further, the activity, negative = cell killing was -5.68% in test [1] (setting [5]), -11.1% in [1] (setting [6]), -8.3% in test [1] (setting [8]) and -6.94% in test [1] (setting [7]). Besides, the max response in test [2] is 2.35%. For the same compound, in [3], the compound was classed as inactive.

As to `C[C@@H]1C[C@H]2[C@@H]3C[C@H](F)C4=CC(=O)C(Cl)=C[C@]4(C)[C@@]3(F)[C@@H](O)C[C@]2(C)[C@@]1(O)C(=O)CO`, the Potency result in the test with JEG-3, in the test with OV90, in the test on PA-1, in the test with SKOV3, in the test with Tov-21-G and in the test on Tov112D was “inactive” each time. Moreover, the Potency result in the test on astro was “inactive”. Besides, the activity, negative = cell killing is -15.9% in [1] (setting [5]), -23.3% in [1] (setting [6]) and -24.8% in [1] (setting [7]).

For `COc1ccc(C2C(=O)c3ccccc3C2=O)cc1`, the Potency entry in the test on JEG-3, in the test on OV90, in the test with PA-1, in the test with SKOV3, with Tov-21-G and in the test on Tov112D was “inactive” each time. Moreover, the Potency result with astro is “inactive”. The activity, negative = cell killing in test [1] (setting [5]) is -10.6%; in test [1] (setting [6]) it was -14.2%; in test [1] (setting [7]), -5.24%.

As to `CCCCCC=CCC=CCCCCCCCC(=O)OCC`, the Potency result in the test on JEG-3, with OV90, with PA-1, with SKOV3, in the test with Tov-21-G and in the test with Tov112D was “inactive” throughout. In addition, the Potency entry in the test with astro was “inactive”. For the same compound, the activity, negative = cell killing in test [1] (setting [5]) is -5.69%; in test [1] (setting [6]), -29.1%; in test [1] (setting [7]) it was -8.48%.

As to `CCOC(=O)OC(C)OC1=C(C(=O)Nc2ccccn2)N(C)S(=O)(=O)c2ccccc21` (stereo unspecified), the Potency result in the test on JEG-3, in the test with OV90, in the test with PA-1, with SKOV3, in the test with Tov-21-G and with Tov112D was “inactive” each time. Moreover, the Potency entry in the test with astro was “inactive”. Further, the values for the activity, negative = cell killing in test [1] (setting [5]), in test [1] (setting [6]) and in test [1] (setting [7]) were -23.8%, -1.93% and 20.6%, respectively.

Take `CN(C)CCOc1ccccc1Cc1ccccc1`: the Potency result in the test on JEG-3, in the test with OV90, with PA-1, in the test with SKOV3, in the test with Tov-21-G and in the test with Tov112D was “inactive” each time. In addition, the Potency result in the test with astro is “inactive”. Also, the values for the activity, negative = cell killing in test [1] (setting [5]), in [1] (setting [6]) and in test [1] (setting [7]) were -0.223%, -22.7% and -17.3%, respectively.

For `C#C[C@]1(OC(C)=O)CC[C@H]2[C@@H]3CCC4=C[C@@H](OC(C)=O)CC[C@@H]4[C@H]3CC[C@@]21C`, the Potency entry in the test with JEG-3, with OV90, in the test on PA-1, in the test on SKOV3, in the test on Tov-21-G and in the test with Tov112D was “inactive” each time. Besides, the Potency result in the test on astro is “inactive”. Further, the activity, negative = cell killing in [1] (setting [7]) is -26.2%. Moreover, the Potency was 10 µM (active) in [1] (tumour line A) and 17.8 µM (active) in test [1] (tumour line D).

With `CCN(CCCc1ccccc1)CCCc1ccccc1`, the Potency entry in the test with JEG-3, in the test on PA-1, in the test on SKOV3, in the test on Tov-21-G, in the test with Tov112D and with astro was “inactive” throughout. Further, the Potency in the test with OV90 was 28.2 µM (active); in test [1] (tumour line A), 5.01 µM (active). The activity, negative = cell killing was -18.9% in test [1] (setting [9]) and 2.05% in [1] (setting [10]).

Turning to `CCCC(=O)O[C@]1(C(=O)CO)CC[C@H]2[C@@H]3CCC4=CC(=O)CC[C@]4(C)[C@H]3[C@@H](O)C[C@@]21C`, the Potency entry in the test with JEG-3, in the test with OV90, in the test with PA-1, in the test on SKOV3, in the test on Tov-21-G and with Tov112D was “inactive” in each case. For the same compound, the Potency entry (in the test on astro; in [4]) was “inactive” throughout. In addition, the activity, negative = cell killing in test [1] (setting [5]) is 1.95%; in test [1] (setting [6]) it was -21.3%; in test [1] (setting [8]) it was -2.7%; in [1] (setting [7]), 6.32%.

Turning to `CN1CCN(C(c2ccccc2)c2ccccc2)CC1`, the Potency result in the test with JEG-3, in the test with OV90, in the test on PA-1, with SKOV3, in the test with Tov-21-G and with Tov112D was “inactive” throughout. In addition, the Potency result in the test on astro was “inactive”. The values for the activity, negative = cell killing in test [1] (setting [9]), in test [1] (setting [10]) and in test [1] (setting [11]) were -1.97%, -1.95% and -26.8%, respectively.

On to `CCCCCCCCCCCCCCCCOP(=O)([O-])OCC[N+](C)(C)C`, for which the Potency entry with JEG-3, in the test on PA-1, with SKOV3, in the test on Tov112D and in the test with astro was “inactive” each time. For the same compound, the Potency with OV90 and in the test with Tov-21-G was 25.1 µM (active) in each case. Further, the figures for the activity, negative = cell killing in [1] (setting [5]), in test [1] (setting [6]) and in [1] (setting [7]) were -7.15%, -0.719% and -5.47%, respectively.

Values taken from PubChem BioAssay (NCATS).
